These results are taken from publication PMC11062922 (Nature Chemical Biology, 2023).

Common to all, as to parameters: species or system human, MV4-11 + K-562 + COLO205 + SK-N-BE2 + OVCAR-8
Assay [1] has as its system AKT2. The conditions noted are these: read-out: apparent Kd; compound concentrations: 100 nM and 1000 nM (sheet 'Samples'), CATDS: 1.4638911444233901E-2; n = 1.
Assay [2] deals with IKBKE. The conditions noted are these: read-out: apparent Kd, n = 1.
Assay [3] relates to MAP2K2. The settings on record: read-out: apparent Kd, compound concentrations: 100 nM and 1000 nM (sheet 'Samples'), n = 1.
Assay [4] has as its system MAP4K3. The conditions noted are these: read-out: apparent Kd, compound concentrations: 100 nM and 1000 nM (sheet 'Samples'), n = 1.
Assay [5] concerns PIK3C2A. The settings on record: read-out: apparent Kd; compound concentrations: 100 nM and 1000 nM (sheet 'Samples'), CATDS: 1.67467583314573E-2; n = 1.
Assay [6] concerns PIK3C3. The settings on record: read-out: apparent Kd, n = 1.
For assay [7], the system named is PIM2. The settings on record: read-out: apparent Kd, n = 1.
Assay [8] has as its system STK11. The conditions noted are these: read-out: apparent Kd, compound concentrations: 100 nM and 1000 nM (sheet 'Samples'), n = 1.
Assay [9] has as its system TEC. The settings on record: read-out: apparent Kd; compound concentrations: 100 nM and 1000 nM (sheet 'Samples'), CATDS: 1.49433127144414E-2; n = 1.
For assay [10], the system named is TP53RK. The conditions noted are these: read-out: apparent Kd; compound concentrations: 100 nM and 1000 nM (sheet 'Samples'), CATDS: 1.2573959142924701E-2; n = 1.
In assay [11] the test system is ACVR1. The settings on record: read-out: apparent Kd, compound concentrations: 100 nM and 1000 nM (sheet 'Samples'), n = 1.
For assay [12], the system named is CDK10. The conditions noted are these: read-out: apparent Kd; compound concentrations: 100 nM and 1000 nM (sheet 'Samples'), CATDS: 2.6189541098699299E-2; n = 1.
Assay [13] relates to MAP4K2. The settings on record: read-out: apparent Kd, n = 1.
Assay [14] has as its system MAP4K5. The conditions noted are these: read-out: apparent Kd, compound concentrations: 100 nM and 1000 nM (sheet 'Samples'), n = 1.
In assay [15] the test system is RPS6KA1. The settings on record: read-out: apparent Kd, compound concentrations: 100 nM and 1000 nM (sheet 'Samples'), n = 1.
Assay [16] concerns SLK. The conditions noted are these: read-out: apparent Kd, n = 1.
The subject of assay [17] is TGFBR1. The conditions noted are these: read-out: apparent Kd; compound concentrations: 100 nM and 1000 nM (sheet 'Samples'), CATDS: 6.2904955022957598E-3; n = 1.
The test system of assay [18] is NEK9. The conditions noted are these: read-out: apparent Kd; compound concentrations:100 nM and 1000 nM (sheet 'Samples'); n = 1.
The subject of assay [19] is AKT3. The conditions noted are these: read-out: apparent Kd; compound concentrations:100 nM and 1000 nM (sheet 'Samples'); n = 1.
[20] abbreviates: compound concentrations:100 nM and 1000 nM (sheet 'Samples').

Molecules are shown by their SMILES. Read-outs that look alike come from different tables or passages of the source.

As to `CCn1c(-c2cccnc2O)nc2cnccc21` [SB-736715], the potency estimated from few doses was 1360 nM in assay [1]; 1730 nM in assay [2] (compound concentrations: 100 nM and 1000 nM (sheet 'Samples'), CATDS: 1.31503893194051E-2); 2210 nM in [3] (CATDS: 1.1967755653937401E-2); 2260 nM in assay [4] (CATDS: 1.18582584558427E-2); 1040 nM in assay [5]; 1190 nM in assay [6] (compound concentrations: 100 nM and 1000 nM (sheet 'Samples'), CATDS: 1.55952310039979E-2). The potency estimated from few doses in assay [7] (compound concentrations: 100 nM and 1000 nM (sheet 'Samples'), CATDS: 1.60081703977401E-2) is 1130 nM; in assay [8] (CATDS: 1.3793469415990099E-2), 1550 nM; in assay [9], 1300 nM; in [10], 1940 nM.
`NC(=O)c1cc(-c2ccccc2)cc2c(C3CCNCC3)c[nH]c12` [GSK301362A]: in [7] (setting [20]), the potency estimated from few doses is 1500 nM.
For `O=C(O)C(F)(F)F.O=C(O)C(F)(F)F.O=c1[nH]ccc2nc(N[C@@H]3CCCNC3)nc(Nc3ccc(S(=O)(=O)N4CCOCC4)cc3)c12.O=c1[nH]ccc2nc(N[C@@H]3CCCNC3)nc(Nc3ccc(S(=O)(=O)N4CCOCC4)cc3)c12` [GSK2177277A], the potency estimated from few doses in [11] (CATDS: 7.8898197775333495E-3) is 605 nM; in assay [12] it was 32 nM; in assay [3] (CATDS: 5.9505583835806203E-3) it was 2520 nM; in [13] (compound concentrations: 100 nM and 1000 nM (sheet 'Samples'), CATDS: 1.18083453898033E-2), 173 nM; in assay [4] (CATDS: 1.3665369195518201E-2), 120 nM; in assay [14] (CATDS: 2.1531310564231101E-2) it was 45.7 nM. For the same molecule, the potency estimated from few doses in assay [15] (CATDS: 7.3742407001506898E-3) is 792 nM; in [16] (compound concentrations: 100 nM and 1000 nM (sheet 'Samples'), CATDS: 7.3686549547766099E-3), 794 nM; in [17] it was 1740 nM.
On to `COc1cc[nH]c1/C=C1\C(=O)Nc2ccc(F)c(C#CC3(O)CCNCC3)c21.Cl` [RO0282986-001], for which the potency estimated from few doses in assay [3] (CATDS: 1.07586832750675E-2) is 1010 nM; in [4] (CATDS: 9.73261825141249E-3), 1470 nM; in assay [14] (CATDS: 8.9413368005166593E-3), 2190 nM; in assay [15] (CATDS: 9.1961356652332602E-3), 1900 nM; in assay [8] (CATDS: 1.0901325293505499E-2), 966 nM.
Take `CC(C)Oc1ccc2c(-c3ccnc(Nc4ccc(N5CCN(C)CC5)cc4)n3)cnn2n1` [GW696155X]: the potency estimated from few doses in assay [2] (setting [20]) was 343 nM; in [18], 26 nM.
As for `COc1ccc(-c2cc3c(N)ncnc3o2)cc1` [GW642138X], the potency estimated from few doses in assay [3] (CATDS: 0.100903208593323) was 1800 nM.
On to `CCn1c(-c2nonc2N)nc2c(C#CC(C)(C)O)nc(O[C@@H](CN)c3ccccc3)cc21.O=C(O)C(F)(F)F` [GSK1007102B], for which, in [19], the potency estimated from few doses is 719 nM.
As for `O=C(O)C(F)(F)F.O=c1[nH]ccc2nc(N[C@@H]3CCNC3)nc(Nc3cc(Cl)cc(Cl)c3)c12` [GSK2188764A], the potency estimated from few doses was 70.1 nM in assay [13] (setting [20]), 2030 nM in assay [7] (setting [20]) and 826 nM in [16] (setting [20]).
On to `Cc1cccc(Nc2nc(N[C@H]3CCNC3)ncc2C(N)=O)c1.Cl` [GSK2197149A], for which the potency estimated from few doses in [6] (setting [20]) is 1110 nM.
For the molecule `NCC(NC(=O)c1cc(-c2cn[nH]c2)c(-c2ccnc3[nH]ccc23)s1)c1ccccc1.NCC(NC(=O)c1cc(-c2cn[nH]c2)c(-c2ccnc3[nH]ccc23)s1)c1ccccc1.O=C(O)C(F)(F)F.O=C(O)C(F)(F)F` (stereo not shown) [GSK1325775A], in assay [11] (CATDS: 3.5400947915422802E-2), the potency estimated from few doses is 1180 nM.
